Assay outcomes: PubChem, several laboratories
Peg3 prom inh-1 = Peg3 promoter activity inhibition | HeLa PEG-Prom luciferase reporter, luminescence, overnight | inhibition, % at 20 µM | 360,000 tested, 1.7% active | AID 588405;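 active means inhibition of at least 50% at 20 µM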
HIF-2a inh = inhibitors of HIF-2a | inhibition, % at 18.8 µM | 360,000 tested, 0.72% active | 786-0 RCC cells HIF-2a reporter, luciferase luminescence, overnight;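 active means inhibition of the luminescence signal of 40% or more relative to plate controls, in a single-dose primary screen at 18.75 µM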
TROY signal inh = blocks TROY-dependent signaling in reporter cells; Q293 LMP1-TROYcd NF-kB luciferase reporter, 4 h; inhibition, % at 10 µM; 360,000 tested, 0.98% active;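 active means compounds whose plate-normalised and pattern-corrected inhibition of the luciferase reporter signal at the single screening dose is 50% or more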
MITF TRPM1 inh = inhibitors of MITF-driven TRPM1 promoter in melanoma cells; SK-MEL-5 TRPM1 promoter luciferase, 24 h; inhibition, % at 12.5 µM; 330,000 tested, 0.83% active;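 active means mean inhibition across replicates of 60% or more, whatever share of single replicates reaches that level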
LMP1 NFkB inh = Epstein-Barr LMP1 NF-kappaB reporter inhibition | LMP1-induced NF-kappaB luciferase reporter cells, luminescence | AID 504558 | 350,000 tested, 0.69% active | inhibition, % at 12.5 µM; in the data active means inhibition above about 41%;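 further: 0% = neutral control wells and 100% = reference inhibitor control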
TWEAK-Fn14 inh = TWEAK-Fn14 signaling inhibition; TWEAK-stimulated Fn14 reporter cells, luciferase luminescence, 8 h; inhibition, % at 10 µM; 360,000 tested, 2% active; AID 1159606; in the data active means inhibition above about 50%
Peg3 prom inh-2 = Peg3 promoter inhibition confirmation | shares compounds with Peg3 prom inh-1 | HeLa PEG-Prom luciferase reporter, luminescence, overnight | inhibition, % at 20 µM | 1,300 tested, 84% active | AID 602417;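 active means at 20 µM dose, 40% or more inhibition averaged across four replicates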
Starred values were filed as active, the others as inactive; . = not tested or not shown. Shown are actives, neighbours in structure and some others; about 4% of the full set was active somewhere.

SMILES | Peg3 prom inh-1 | HIF-2a inh | TROY signal inh | MITF TRPM1 inh | LMP1 NFkB inh | TWEAK-Fn14 inh | Peg3 prom inh-2
Cc1ccc(-c2nc(CSCC(=O)N3CCN(c4ccccn4)CC3)c(C)o2)cc1 | 8 | 2 | 31 | . | 7 | 38 | .
CCC1CCCCN1S(=O)(=O)c1ccc(C(=O)N(CCCN(C)C)c2nc3cc4c(cc3s2)OCO4)cc1 (stereo not drawn) | 59* | -5 | -7 | 23 | -13 | -14 | 70*
Cc1ccccc1NC(=O)CSc1nnc(C)c2ccccc12 | -40 | -30 | -23 | -17 | 4 | -5 | .
O=C(N/N=C/c1ccccn1)c1cc(C2CC2)nc2ccccc12 | -3 | 21 | 2 | 18 | 0 | 20 | .
C#CCOCCOCCOCCNc1nc(N2CCN(C(=O)CCCCCCCCCCNC(=O)Cn3cc(CCCCCN)nn3)CC2)nc(N2CCN(C(=O)CCCCCCCCCCNC(=O)Cn3cc(C[C@@H](C)O)nn3)CC2)n1 | 27 | -7 | -32 | -6 | -6 | -24 | .
CC1=NN(c2ccccc2)C(=O)/C1=C/C=C/c1ccccc1 | 113* | 68* | 27 | 69* | 0 | 95* | 22
O=C(CSc1cn[nH]n1)Nc1cccc(C(F)(F)F)c1 | -15 | 2 | -11 | 3 | 3 | 5 | .
CC1(C(=O)NCc2cccc3ccccc23)CCN1C(=O)Cc1ccc(-c2ccccc2)cc1 (stereo not drawn) | 53* | -1 | 27 | . | . | 22 | 51*
O=C(Nc1ccccc1)c1nc[nH]c1C(=O)NCCCCCCNC(=O)c1[nH]cnc1C(=O)Nc1ccccc1 | 62* | 5 | 26 | 13 | -13 | 69* | 57*
O=C(c1ccco1)N1CCN(C(c2ccccc2Cl)c2nnnn2Cc2cccs2)CC1 (stereo not drawn) | 52* | 19 | 7 | 3 | 6 | 42 | 58*
CC(OC(=O)c1nc(Cl)ccc1Cl)C(=O)Nc1ccccc1F (stereo not drawn) | 3 | 14 | 1 | 2 | 0 | 1 | .
CC1CCN(c2nc3ccc(C(=O)O)cc3s2)CC1 | 106* | 89* | 34 | 90* | 63* | 96* | 87*
OC1(c2ccc(Cl)c(Cl)c2)C[n+]2ccccc2N1Cc1ccccc1 (stereo not drawn) | 95* | -13 | 2 | -3 | -1 | -8 | 90*
COc1ccc(C(NC(C)=O)c2cc(Cl)c3cccnc3c2O)cc1 (stereo not drawn) | 64* | 10 | 23 | 23 | 42* | 30 | 64*
CN(Cc1ccc(C(C)(C)C)cc1)C(=O)C1CSC2(C)CCC(=O)N12 (stereo not drawn) | 8 | 6 | -17 | 8 | 1 | 16 | .
Nc1nnc(-c2cc3ccccc3oc2=O)s1 | -199 | -188 | -47 | -25 | -8 | -3 | .
CCn1c(/C=C2\C(=O)Nc3ccccc32)nc2ccccc2c1=O | 52* | 12 | 5 | 16 | -2 | 16 | 35
CN(CC(=O)Nc1ccc(Cl)c(C(F)(F)F)c1)C(=O)c1ccc2c(c1)NC(=O)CS2 | 29 | 4 | 2 | -5 | 4 | -8 | .
C(=Cc1c[nH]c2ccccc12)c1ccc2ccccc2n1 | 72* | 18 | 33 | 19 | 13 | 73* | -4
CC(C)c1ccc(NC(=S)NCCc2c[nH]c3ccccc23)cc1 | -7 | -45 | -4 | 14 | -26 | 24 | .
O=C(COC(=O)c1c2c(nc3ccccc13)/C(=C\c1cccs1)CCC2)Nc1ccccc1 | 55* | 16 | 6 | -9 | -25 | 42 | 60*
Cc1cc2cc(CCNC(=O)C(=O)c3c[nH]c4ccccc34)c(=O)[nH]c2cc1C | 59* | 13 | 8 | 12 | 2 | 39 | 59*
CCC(C)n1cnc2c(c1=O)c1nc3ccccc3nc1n2-c1ccc2c(c1)OCCO2 (stereo not drawn) | 56* | -7 | 6 | -8 | -3 | -15 | 18
COc1ccc(-c2cc(C(=O)N3CCN(c4ccccc4F)CC3)c3ccccc3n2)c(OC)c1 | 51* | 22 | 22 | 21 | 11 | 35 | 52*
CCc1nccn1C(=O)c1cnn2c(C(F)F)cc(-c3ccc(C)cc3)nc12 | 61* | 30 | 8 | 47 | -7 | 54* | 93*
SMILES | Peg3 prom inh-1 | HIF-2a inh | TROY signal inh | MITF TRPM1 inh | LMP1 NFkB inh | TWEAK-Fn14 inh | Peg3 prom inh-2
CC1/C(=N/O)CC(c2ccccc2)NC1c1ccccc1 (stereo not drawn) | 14 | 17 | 9 | -19 | 4 | -11 | .
Cc1cc(-n2c(SCC(=O)Nc3ccc(F)c(F)c3)nc3n[nH]c(C)c3c2=N)ccc1Cl | 84* | 7 | 9 | 46 | 5 | -2 | 59*
Cc1ccc(C)c(CN2CCC(CNC(=O)Nc3ccc(F)c(Cl)c3)CC2)c1 | 68* | 8 | 14 | 37 | 6 | 0 | 98*
O=C(CSc1ccc2nnc(-c3cccnc3)n2n1)Nc1ccccc1F | 12 | 17 | 0 | . | -8 | 7 | .
CCc1nc(Sc2nnnn2-c2ccccc2)c2c3c(sc2n1)CCCC3 | 60* | 34 | 55* | 4 | 13 | 93* | 61*
CNS(=O)(=O)c1cccc(C(=O)OCC(=O)NCCCc2ccccc2)c1 | 8 | 1 | 0 | 8 | -2 | 2 | .
COc1ccc(-n2nc(C(=O)Nc3ccc(OC)c(OC)c3)c3c4ccccc4n(C)c3c2=O)cc1 | 62* | 6 | 13 | 7 | 6 | 2 | 14
COc1ccc(NC(=O)C2C(c3ccccc3)C2(Cl)Cl)c(OC)c1 (stereo not drawn) | 18 | 1 | 28 | 9 | -3 | 32 | .
COC(=O)[C@H]1C[C@H]2[C@@H]3CC[C@H]4C[C@@H](OC)CC[C@]4(C)[C@H]3CC[C@]2(C)[C@@]2(CCCO2)O1 | 7 | 1 | -7 | -3 | 3 | 10 | .
CCCN(C(=O)CSc1nnc(-c2ccncc2)n1CCC)c1c(N)n(Cc2ccccc2)c(=O)[nH]c1=O | 11 | -9 | 12 | . | -3 | -7 | .
Cc1ccc2oc(C(=O)N3CCN(Cc4nccn4C)CC3)c(C)c2c1 | -3 | -41 | -6 | 3 | 6 | -8 | .
Cc1cc(Cl)n2ncc(-c3ccccc3)c2n1 | 87* | -156 | -1 | -6 | -16 | 1 | 68*
CN1C/C(=C/c2ccccc2[N+](=O)[O-])C(=O)/C(=C\c2ccccc2[N+](=O)[O-])C1 | 96* | 2 | 9 | 62* | -50 | 22 | 100*
O=C(/C=C\Nc1ccc2c(c1)OCO2)c1ccccn1 | 85* | 71* | 75* | 75* | 72* | 104* | 71*
COc1cc2nc(N(CCCN(C)C)C(=O)c3ccc(S(=O)(=O)N4CCc5ccccc5C4)cc3)sc2cc1OC | 36 | -4 | 0 | 12 | -10 | -4 | .
Clc1nc(Nc2ccc(N3CCOCC3)cc2)c2ccccc2n1 | 3 | 2 | 1 | 5 | 15 | 14 | .
N#Cc1ccccc1S(=O)(=O)N1CCN(C(=O)c2cc3c(s2)CCC3)CC1 | -10 | -13 | -37 | 4 | 1 | -24 | .
COc1ccc(C(C(=O)Nc2ccc(F)cc2)N2CCN(c3cccc(C(F)(F)F)n3)CC2)cc1 (stereo not drawn) | . | 0 | . | . | . | . | .
CN1Cc2c(N3CCOCC3)nc3sc(C(=O)c4ccc(Br)cc4)c(N)c3c2CC1(C)C | 80* | -7 | -10 | . | . | -61 | 97*
CC(=O)NC(c1ccc(N(C)C)cc1)c1cc(Cl)c2cccnc2c1O (stereo not drawn) | 59* | 17 | 23 | . | 11 | 34 | 68*
